High-throughput results from PubChem.
Compounds with a hit are over-represented: about 2.3% of the library has one in this group of screens.
KKLEB tox = reduces viability of KKLEB cystic fibrosis airway cells; KKLEB CF airway cells viability, ATPlite luminescence, overnight; stronger effect = lower value; cells stimulated with P. aeruginosa culture filtrate; activity change (cytotoxicity), % at 5 µM; 360,000 compounds, 0.36% hits;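 active means corrected activity change at or below -50% at 5 µM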
CF NFkB block = cystic fibrosis NF-kB activation inhibition. inhibition, % at 5 µM. KKLEB NF-kB-GFP reporter, PAF-induced, GFP fluorescence overnight. 360,000 compounds, 0.86% hits. AID 588850;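 active means at least 50% inhibition at 5 µM, scaled per plate between neutral and stimulator controls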;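 further: PAF is a Pseudomonas aeruginosa culture filtrate used as stimulus; plate controls were PAF-stimulated DMSO wells for no effect and unstimulated DMSO wells for full effect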
TWEAK Fn14 block = blocks TWEAK-Fn14 interaction in a reporter cell assay; TWEAK-stimulated Fn14 reporter cells, luciferase luminescence, 8 h; inhibition, % at 10 µM; 360,000 compounds, 2% hits; AID 1159606; in the data active means inhibition above about 50%
HIF-2a inh = blocks HIF-2a reporter activity. 786-0 RCC cells HIF-2a reporter, luciferase luminescence, overnight. inhibition, % at 18.8 µM. AID 624352. 360,000 compounds, 0.72% hits;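 active means inhibition of the luminescence signal of 40% or more relative to plate controls, in a single-dose primary screen at 18.75 µM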
LGR2 antag = inhibitors of bursicon-induced Drosophila LGR2 receptor cAMP signaling | 380,000 compounds, 0.35% hits | inhibition, % at 9.99 µM | HEK293 LGR2, CRE-luciferase, bursicon-stimulated, 4 h;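 active means drop in luminescence signal, shown as inhibition above about 50% in the replicate tests, limit read from the data, passing the limit was not always enough; inconclusive means probably only some replicates passing the limit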;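 further: agonist challenge used bursicon conditioned medium at about half maximal strength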
hiPSC survival = increases survival of single human iPS cells; hiPSC single-cell survival, ATPlite luminescence; 100% = ROCK inhibitor wells, 0% = DMSO; survival enhancement, % at 20 µM; 360,000 compounds, 0.044% hits; in the data active means survival enhancement above about 18%;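 further: cells exposed to compounds for 16 hours before the ATP read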
CF NFkB conf = CF NF-kB inhibition confirmation, single concentration | shares compounds with CF NFkB block | inhibition, % at 5 µM | 1,300 compounds, 64% hits | AID 602472 | KKLEB CF airway cells, PAF-induced NF-kB-GFP fluorescence, overnight; in the data active means inhibition above about 40%;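 further: stimulus PAF is a Pseudomonas aeruginosa filtrate and not platelet activating factor; plate controls were DMSO wells with stimulus for no effect and unstimulated DMSO wells for full effect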
An asterisk follows results filed as active.

What do the screens show for `Oc1cc2c(cc1C(c1ccc(Cl)c(Cl)c1)N1CCCC1)OCO2` (stereo not drawn)?
KKLEB tox: -48; CF NFkB block: 64*; TWEAK Fn14 block: 16; HIF-2a inh: 29; LGR2 antag: -25; hiPSC survival: -2; CF NFkB conf: 44*

Results for CC(C)=CCc1c(O)cc2oc3c(CC=C(C)C)c(O)c(O)c(CC=C(C)C)c3c(=O)c2c1O ?
KKLEB tox: -27; CF NFkB block: 36; TWEAK Fn14 block: 82*; HIF-2a inh: 23; hiPSC survival: 0

How did Oc1cc(NCc2ccc(F)cc2)cc2cccnc12 do in these assays?
KKLEB tox: 25; CF NFkB block: 51*; TWEAK Fn14 block: -2; HIF-2a inh: 1; LGR2 antag: -4; hiPSC survival: 0; CF NFkB conf: 39

How did COc1ccc(OC)c(C(=O)C(=O)c2cc(OC)ccc2OC)c1 do in these assays?
KKLEB tox: -22; CF NFkB block: -3; TWEAK Fn14 block: 7; HIF-2a inh: 16; LGR2 antag: 3; hiPSC survival: 2

What do the screens show for `CCCC#Cc1cnc2c(c1)C(=O)N([C@@H](C)CO)C[C@@H](C)[C@@H](CN(C)S(=O)(=O)c1ccccc1)O2`?
LGR2 antag: 2

How did NC1=C(Br)C(=O)c2ccccc2C1=O do in these assays?
KKLEB tox: 14; CF NFkB block: 14; TWEAK Fn14 block: -5; HIF-2a inh: -44; hiPSC survival: -1

What do the screens show for `CC(=O)Nc1ccc(NC(=O)COC(=O)c2c3c(nc4ccccc24)CCN(Cc2ccccc2)C3)cc1`?
KKLEB tox: -7; CF NFkB block: 57*; TWEAK Fn14 block: 9; HIF-2a inh: -16; hiPSC survival: 3; CF NFkB conf: 72*

How did CCCCn1c(=O)[nH]c(=O)c2c1nc(CN1C(=O)c3ccccc3S1(=O)=O)n2CCC do in these assays?
KKLEB tox: -11; CF NFkB block: 6; TWEAK Fn14 block: 9; HIF-2a inh: 1; hiPSC survival: -5

What do the screens show for `COc1ccccc1NC(=O)N1CCCCN2[C@H](CO)[C@H](c3ccc(-c4cccc(F)c4)cc3)[C@H]2C1`?
LGR2 antag: 13

What do the screens show for `O=C(Nc1ccc2c(c1)OCO2)c1cc(-c2ccc(O)cc2)on1`?
KKLEB tox: -41; CF NFkB block: 52*; TWEAK Fn14 block: -82; HIF-2a inh: -205; LGR2 antag: -68; hiPSC survival: 0; CF NFkB conf: 3

How did CCOc1ccc(-c2cc(C(=O)NN)[nH]n2)cc1 do in these assays?
KKLEB tox: 2; CF NFkB block: 10; TWEAK Fn14 block: -8; HIF-2a inh: -36; LGR2 antag: -12; hiPSC survival: -1

What do the screens show for `O=c1c2c(nc3cc(-c4ccc(Cl)cc4)[nH]n13)CCS2`?
KKLEB tox: 12; CF NFkB block: -38; TWEAK Fn14 block: 73*; HIF-2a inh: -131; LGR2 antag: -21; hiPSC survival: -3

Results for COc1ccc(NC(=O)c2nc(S(=O)(=O)Cc3cccc(C)c3)ncc2Cl)c(OC)c1 ?
KKLEB tox: -38; CF NFkB block: 93*; TWEAK Fn14 block: 44; HIF-2a inh: -1; LGR2 antag: -23; hiPSC survival: 7; CF NFkB conf: 52*

What do the screens show for `CCN1CCN(c2ncnc3c2c(-c2ccccc2)cn3-c2ccc(F)cc2)CC1`?
KKLEB tox: -3; CF NFkB block: 6; TWEAK Fn14 block: -9; HIF-2a inh: 25; LGR2 antag: 12; hiPSC survival: 0

What do the screens show for `CSc1ccc(Cn2c(C)c(C(=O)NCc3ccc(C(C)C)cc3)sc2=O)cc1`?
KKLEB tox: 7; CF NFkB block: -10; TWEAK Fn14 block: 17; HIF-2a inh: 9; LGR2 antag: 12; hiPSC survival: 0

How did Cc1cccc(NC(=O)Nc2ccc(C#N)cc2)n1 do in these assays?
KKLEB tox: -2; CF NFkB block: 75*; TWEAK Fn14 block: 50; HIF-2a inh: -108; LGR2 antag: 14; hiPSC survival: -4; CF NFkB conf: 98*

What do the screens show for `Cc1ccc(-c2cc(C(=O)N/N=C/c3c(C)nn(-c4ccccc4)c3C)[nH]n2)cc1`?
KKLEB tox: -32; CF NFkB block: 50*; TWEAK Fn14 block: 40; HIF-2a inh: 3; hiPSC survival: 1; CF NFkB conf: 84*

How did COC1=C(Nc2ccc(C)cc2)C(=O)c2ccccc2C1=O do in these assays?
KKLEB tox: -21; CF NFkB block: 47; TWEAK Fn14 block: -36; HIF-2a inh: -166; LGR2 antag: -33; hiPSC survival: 0

How did CN(C)c1ccc2c(c1)[C@@H]1C[C@@H](CC(=O)NCc3ccccc3F)O[C@H](CO)[C@@H]1O2 do in these assays?
LGR2 antag: -2

Results for COc1ccc(/C=C(\CC(=O)O)c2nc3ccccc3s2)cc1O ?
KKLEB tox: 6; CF NFkB block: 6; TWEAK Fn14 block: 17; HIF-2a inh: 10; LGR2 antag: 12; hiPSC survival: 1

What do the screens show for `O=C(Nc1cccc(Cl)c1)Nc1ccc(Br)cc1F`?
KKLEB tox: -43; CF NFkB block: 59*; TWEAK Fn14 block: 33; HIF-2a inh: -248; LGR2 antag: 8; hiPSC survival: 0; CF NFkB conf: 20

What do the screens show for `NC(=O)c1nsc(C(=O)N(c2ccccc2F)C(C(=O)NCc2ccc(F)cc2)c2ccc(O)cc2)c1N` (stereo not drawn)?
KKLEB tox: -34; CF NFkB block: 94*; TWEAK Fn14 block: 36; HIF-2a inh: 19; LGR2 antag: 22; hiPSC survival: 2; CF NFkB conf: 108*

Results for Cc1cccc(/C=C\c2nc3ccccc3c(=O)[nH]2)c1 ?
KKLEB tox: -25; CF NFkB block: 20; TWEAK Fn14 block: 29; HIF-2a inh: -162; LGR2 antag: -8; hiPSC survival: -4

Results for CC(C)OCCCNC(=O)c1c(N)n(/N=C/c2ccccn2)c2nc3ccccc3nc12 ?
KKLEB tox: -22; CF NFkB block: 56*; TWEAK Fn14 block: 35; HIF-2a inh: -11; hiPSC survival: -2; CF NFkB conf: -44

How did CC(=O)Nc1ccc(S(=O)(=O)NC(C)C(=O)NCC(c2ccco2)N2CCCCC2)cc1 (stereo not drawn) do in these assays?
KKLEB tox: 6; CF NFkB block: -10; TWEAK Fn14 block: -2; HIF-2a inh: 14; LGR2 antag: -11; hiPSC survival: 0

Results for Cc1ccc(S(=O)(=O)N(C(=O)c2ccco2)c2cc3sc(=O)oc3c3ccccc23)cc1 ?
KKLEB tox: -28; CF NFkB block: 64*; TWEAK Fn14 block: 1; HIF-2a inh: 2; LGR2 antag: 5; hiPSC survival: -1

What do the screens show for `COc1cccc(/C=N/n2c(N)c(S(=O)(=O)c3cccs3)c3nc4ccccc4nc32)c1OC`?
KKLEB tox: 15; CF NFkB block: 54*; TWEAK Fn14 block: 18; HIF-2a inh: 3; hiPSC survival: 1; CF NFkB conf: 11
